# Data reported in PubChem BioAssay.
# “And” between values parts separate entries of the source, which are not always exact repeats. Equal values may be shown once. The source made the active and inactive calls.
# Key:
# [1] = E. coli DRC41 culture turbidity changes, primary screen, E. coli filamentation inducer project, strain DRC41, OD650, 48 h (AID 1152);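 also: E. coli MC1000 strain DRC41 lacking acrAB efflux pump and sulA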; conditions: E. coli DRC41 (acrAB sulA), higher = more signal, called active from +8 up or from −8 down
# [2] = small-molecule binders of probe aLefty1, primary screen, biochemical, small-molecule microarray, 635/667 nm fluorescence (AID 1153); conditions: higher = more signal;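 also: score merges spot fluorescence with signal-to-noise ratio from the scanned slide images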
# [3] = PSAC antagonists in infected red cells, primary screen, cell-based, P. falciparum Indochina, OD700, 1 h (AID 1154); conditions: P. falciparum Indochina infected RBC osmotic lysis, higher = more signal, called active from +8 up or from −8 down
# [4] = PSAC antagonists in infected red cells, primary screen, cell-based, P. falciparum Indochina, OD700, 2 h (AID 1155);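 also: lysis reports solute entry through the parasite surface anion channel PSAC; channel blockers reduce lysis of infected cells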; conditions: P. falciparum Indochina infected erythrocytes, osmotic lysis OD700; higher = more signal, called active from +8 up or from −8 down
# [5] = osmotic lysis modulators in infected erythrocytes, primary screen, PSAC antagonist project, cell-based, P. falciparum Indochina, OD700, 3 h (AID 1156); conditions: higher = more signal, called active from +8 up or from −8 down
# [6] = PSAC antagonists in infected red cells, primary screen, cell-based, P. falciparum Indochina, OD700, 18 h (AID 1157); conditions: P. falciparum Indochina infected erythrocytes, osmotic lysis OD700, 18 h; higher = more signal, called active from +8 up or from −8 down
# [7] = modulators of S6 phosphorylation in cells, primary screen, cell-based, A549, cytoblot, luminescence, serum-stimulated (AID 1158); conditions: A549 phospho-S6 cytoblot, 5 h, higher = more signal;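 also: serum-stimulated A549 lung adenocarcinoma cells; signal is phosphorylated S6 detected by cytoblot immunostaining with HRP secondary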
# [8] = target: NADPH oxidase 2 (Homo sapiens) (UniProt P04839); assay: NOX2-dependent H2O2 signal modulators, primary screen, NOX inhibitor project, cell-based, HEK293-NOX2, PMA-stimulated, Amplex Red fluorescence (AID 1159); conditions: 45 min, higher = more signal, called active from +8 up or from −8 down; also: test concentration not given here
# [9] = target: NADPH oxidase 4 (Homo sapiens) (UniProt Q9NPH5); assay: NOX4-dependent H2O2 signal modulators, primary screen, NOX inhibitor project, cell-based, HEK293-NOX4, tetracycline-induced, Amplex Red fluorescence (AID 1160); conditions: 45 min, higher = more signal, called active from +8 up or from −8 down
# [10] = target: NADPH oxidase 5 (Homo sapiens) (UniProt Q96PH1); assay: NOX5-dependent H2O2 signal modulators, primary screen, NOX inhibitor project, cell-based, HEK293-NOX5, Amplex Red fluorescence (AID 1161); conditions: HEK293-NOX5, ionomycin, 45 min, higher = more signal
# [11] = A549 cell viability effects, profiling panel, calcein-AM fluorescence, 48 h, basal (AID 1162); conditions: higher = more signal; also: test concentration not given here
# [12] = adipocyte viability effects, profiling panel, cell-based, 3T3-L1 adipocytes, calcein-AM fluorescence, 48 h, basal (AID 1163); conditions: 3T3-L1 adipocytes viability, higher = more signal; also: test concentration not given here
# [13] = HepG2 cell viability effects, profiling panel, calcein-AM fluorescence, 48 h, basal (AID 1164); conditions: higher = more signal; also: test concentration not given here
# [14] = MM1S cell viability effects, profiling panel, calcein-AM fluorescence, 48 h, basal (AID 1165); conditions: higher = more signal;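 also: viability of MM1S multiple myeloma cells under basal unstimulated conditions; test concentration not given here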
# [15] = basal RPMI8226 viability, no added stimulus, profiling panel, cell-based, calcein-AM fluorescence, 48 h, PK04 Diversity Set (AID 1166); conditions: RPMI8226 myeloma viability, higher = more signal;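 also: cells grown under basal conditions without added stimulus; test concentration not given here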
# [16] = basal HepG2 mitochondrial membrane potential changes, profiling panel, cell-based, JC-1 fluorescence, 24 h, 100 nL compound (AID 1167); conditions: higher = more signal; also: test concentration not given here
# [17] = basal 3T3-L1 adipocyte mitochondrial potential changes, profiling panel, cell-based, JC-1 fluorescence, 3T3-L1 adipocytes, 24 h, 100 nL compound (AID 1168); conditions: JC-1 mitochondrial fluorescence, higher = more signal, called active from +8 up or from −8 down; also: test concentration not given here
# [18] = basal RPMI8226 mitochondrial membrane potential changes, profiling panel, cell-based, JC-1 fluorescence, 24 h, 100 nL compound (AID 1169); conditions: RPMI8226 myeloma, JC-1 mitochondrial potential fluorescence, higher = more signal; also: test concentration not given here
# [19] = basal MM1S mitochondrial membrane potential changes, profiling panel, cell-based, JC-1 fluorescence, 24 h, 100 nL compound (AID 1170); conditions: higher = more signal; also: test concentration not given here
# [20] = A549 lung cancer cell viability effects, profiling panel, resazurin fluorescence, 24 h, PK04 Diversity Set (AID 1171); conditions: higher = more signal, called active from +8 up or from −8 down; also: test concentration not given here
# Sequence of NADPH oxidase 2 (Homo sapiens) (P04839 whole entry, looked up): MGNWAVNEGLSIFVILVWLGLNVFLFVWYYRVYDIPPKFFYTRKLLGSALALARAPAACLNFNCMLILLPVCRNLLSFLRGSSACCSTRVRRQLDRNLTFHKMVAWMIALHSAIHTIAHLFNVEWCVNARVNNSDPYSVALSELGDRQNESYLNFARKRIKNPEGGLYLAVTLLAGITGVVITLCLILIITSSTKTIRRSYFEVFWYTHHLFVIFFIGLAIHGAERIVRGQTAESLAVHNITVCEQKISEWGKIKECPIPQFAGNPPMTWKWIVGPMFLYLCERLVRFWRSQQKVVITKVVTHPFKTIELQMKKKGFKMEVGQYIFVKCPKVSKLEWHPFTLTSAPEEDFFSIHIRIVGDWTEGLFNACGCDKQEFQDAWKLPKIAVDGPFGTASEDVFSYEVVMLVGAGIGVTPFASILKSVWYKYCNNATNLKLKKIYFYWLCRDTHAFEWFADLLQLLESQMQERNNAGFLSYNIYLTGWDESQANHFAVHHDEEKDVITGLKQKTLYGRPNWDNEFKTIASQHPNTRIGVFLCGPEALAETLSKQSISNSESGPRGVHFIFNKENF
# Sequence of NADPH oxidase 5 (Homo sapiens) (Q96PH1 whole entry, looked up): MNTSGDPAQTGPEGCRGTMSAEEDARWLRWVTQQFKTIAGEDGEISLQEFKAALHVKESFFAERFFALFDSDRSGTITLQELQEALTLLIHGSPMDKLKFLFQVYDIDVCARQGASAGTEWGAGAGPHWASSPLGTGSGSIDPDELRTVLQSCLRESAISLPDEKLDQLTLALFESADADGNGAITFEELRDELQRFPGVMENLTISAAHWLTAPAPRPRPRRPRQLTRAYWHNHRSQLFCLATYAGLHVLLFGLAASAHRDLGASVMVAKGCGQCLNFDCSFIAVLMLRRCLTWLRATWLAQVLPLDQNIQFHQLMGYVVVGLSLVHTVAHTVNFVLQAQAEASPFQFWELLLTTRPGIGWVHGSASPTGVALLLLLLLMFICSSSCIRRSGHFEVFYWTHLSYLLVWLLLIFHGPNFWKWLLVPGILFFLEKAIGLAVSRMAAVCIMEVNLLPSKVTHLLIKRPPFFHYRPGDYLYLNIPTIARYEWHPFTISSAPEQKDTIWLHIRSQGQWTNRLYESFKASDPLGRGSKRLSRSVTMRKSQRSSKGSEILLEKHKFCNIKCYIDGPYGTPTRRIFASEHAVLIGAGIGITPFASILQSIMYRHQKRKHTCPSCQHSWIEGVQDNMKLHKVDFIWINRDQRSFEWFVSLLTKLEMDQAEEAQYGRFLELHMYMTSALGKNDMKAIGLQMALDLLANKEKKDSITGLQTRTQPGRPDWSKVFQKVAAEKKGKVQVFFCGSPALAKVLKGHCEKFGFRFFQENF
# Sequence of NADPH oxidase 4 (Homo sapiens) (Q9NPH5 whole entry, looked up): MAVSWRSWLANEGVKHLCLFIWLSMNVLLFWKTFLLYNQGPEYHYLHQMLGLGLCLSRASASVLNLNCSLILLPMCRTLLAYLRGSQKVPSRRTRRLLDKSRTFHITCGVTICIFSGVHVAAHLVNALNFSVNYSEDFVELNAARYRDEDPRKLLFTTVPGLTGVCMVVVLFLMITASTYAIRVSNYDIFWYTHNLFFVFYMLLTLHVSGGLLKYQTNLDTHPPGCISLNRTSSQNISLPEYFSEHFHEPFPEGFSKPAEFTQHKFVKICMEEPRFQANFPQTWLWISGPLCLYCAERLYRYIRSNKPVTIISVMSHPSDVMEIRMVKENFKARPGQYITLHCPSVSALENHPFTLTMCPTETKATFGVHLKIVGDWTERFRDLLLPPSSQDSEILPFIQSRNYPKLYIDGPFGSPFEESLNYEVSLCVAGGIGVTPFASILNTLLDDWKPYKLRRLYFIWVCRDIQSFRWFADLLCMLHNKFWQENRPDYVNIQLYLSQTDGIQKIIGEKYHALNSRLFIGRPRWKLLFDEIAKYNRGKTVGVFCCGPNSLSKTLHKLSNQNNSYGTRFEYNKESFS
SMILES,z-score [1],composite z-score [2],z-score [3],z-score [4],z-score [5],z-score [6],z-score [7],z-score [8],z-score [9],z-score [10],z-score [11],z-score [12],z-score [13],z-score [14],z-score [15],z-score [16],z-score [17],z-score [18],z-score [19],z-score [20]
CCOC(=O)C[C@H]1[C@H](OC(=O)c2ccccc2-c2ccccc2)[C@@H](NC(=O)c2ccccc2)c2cc(OCCCO)ccc2N1C(=O)c1ccc2ccccc2n1,0.869 (inactive) and -0.664 (inactive),0.126 and 0.341,5.24 (inactive) and 2.8 (inactive),0.709 (inactive) and 0.295 (inactive),0.195 (inactive) and -0.416 (inactive),0.353 (inactive) and 0.188 (inactive),0.649 and -0.172,-0.556 (inactive) and -1.18 (inactive),0.848 (inactive) and 0.921 (inactive),2.2 and 0.732,0.916 and -0.393,0.804 and -0.0181,0.694 and 1.01,0.175 and -1.55,-0.749 and -0.483,0.733 and 1.5,0.408 (inactive) and 0.209 (inactive),-1.08 and 0.127,-0.627 and 0.14,0.65 (inactive) and 0.579 (inactive)
C=C(C)C(=O)OC[C@@H]1CN2[C@@H](CC[C@@H](C)[C@@H]2c2ccc(Br)cc2)C(=O)O1,-0.181 (inactive),0.218,1.51 (inactive),0.0995 (inactive),0.289 (inactive),0.294 (inactive),0.525,-0.29 (inactive),1 (inactive),0.481,0.254,-0.2,1.08,0.419,0.427,0.642,0.945 (inactive),-0.28,-0.631,0.173 (inactive)
CC(C)[Si]1(C(C)C)OCc2cc(C3CC3)nc(CCc3ccccc3)c21,-0.102 (inactive) and -0.904 (inactive),0.111 and -0.235,0.922 (inactive) and 0.437 (inactive),0.742 (inactive) and 0.438 (inactive),-0.416 (inactive) and -0.978 (inactive),0.309 (inactive) and -0.401 (inactive),-0.295 and -0.326,2.57 (inactive) and -0.368 (inactive),1.14 (inactive) and 1.35 (inactive),-0.319 and -2.87,-0.351 and -0.69,0.193 and -0.871,0.498 and 0.203,-2.57 and -2.81,-0.48 and -3.77,-1.5 and -2.69,-0.186 (inactive) and -0.575 (inactive),-0.14 and -0.902,0.245 and -0.582,1.12 (inactive) and 1.39 (inactive)
